# Measured values from the antibiotic and cytotoxicity screens of Wong et al. (2023).
# In all, about 39,000 compounds went through this assay and about 3,300 (8.5%) were called active. Only a selection was taken, and actives are over-represented in it overall.
# Tested on: HepG2
# Experiment: cytotoxicity call (relative viability < 0.9)
# Details: 10 µM
row,Structure (SMILES),cytotoxicity call
1,C[C@@H]1CCCCO[C@H](CN(C)C(=O)C2CCCCC2)[C@H](C)CN([C@H](C)CO)C(=O)c2cc(NS(=O)(=O)c3ccccc3)ccc2O1,inactive
2,O=C(C[C@H]1CC[C@H]2[C@@H](COC[C@@H](O)CN2C(=O)Nc2cccc(Cl)c2)O1)NCc1ccccc1F,inactive
3,CC(C)NC(=O)Nc1ccc2c(c1)CC(=O)N([C@H](C)CO)C[C@H](C)[C@@H](CN(C)S(=O)(=O)c1cn(C)cn1)O2,inactive
4,C[C@@H]1CCCCO[C@@H](CN(C)C)[C@H](C)CN([C@H](C)CO)C(=O)c2cc(NC(=O)Nc3cccc4ccccc34)ccc2O1,inactive
5,Cc1c(CN2CCN(C(=O)[C@H](C)O)CC2)sc2c(N3CCOCC3)nc(-c3cnc(N)nc3)nc12,active
6,Cc1ccc(S(=O)(=O)Nc2cccc3c2O[C@@H](CN(C)S(=O)(=O)c2ccc(F)cc2)[C@H](C)CN([C@H](C)CO)C3=O)cc1,inactive
7,C[C@@H]1CCCCO[C@H](CN(C)CC2CCCCC2)[C@@H](C)CN([C@H](C)CO)C(=O)c2cc(NC(=O)NC3CCCCC3)ccc2O1,inactive
8,COc1ccc([Si](C)(C)[C@@H]2[C@@H](CCO)O[C@]3(C(=O)N(Cc4ccc(N5C(=O)c6cccc7cccc5c67)cc4)c4ccccc43)[C@H]2C)cc1,active
9,C[C@@H]1CN([C@H](C)CO)C(=O)c2cccc(NC(=O)c3ccc(-c4nccs4)cc3)c2O[C@@H]1CN(C)Cc1ccc(C(=O)O)cc1,inactive
10,Cc1ccc(S(=O)(=O)N(C)C[C@@H]2Oc3ccc(NS(=O)(=O)c4c(C)noc4C)cc3C(=O)N([C@H](C)CO)C[C@H]2C)cc1,inactive
11,NCCn1nc([C@H]2CCN(C(=O)c3csc4c3CCCC4)C2)c2nccnc21,inactive
12,C[C@@H]1CN([C@@H](C)CO)C(=O)CCCn2nncc2CO[C@H]1CN(C)C(=O)Nc1ccc2c(c1)OCCO2,inactive
13,O=C(NCc1ccncc1)C(=O)NC[C@H]1OCCN1S(=O)(=O)c1ccc(F)cc1,inactive
14,Nc1nc(/C(=N/O)C(=O)N[C@@H]2C(=O)N3C(C(=O)O)=C(/C=C4\CCN([C@@H]5CCNC5)C4=O)CS[C@H]23)ns1,inactive
15,C[C@H]1CN([C@@H](C)CO)C(=O)Cc2cc(NC(=O)Nc3ccc(C(F)(F)F)cc3)ccc2O[C@@H]1CN(C)Cc1ccc(-c2ccccc2)cc1,inactive
16,COCC#Cc1ccc2c(c1)O[C@@H](CN(C)S(=O)(=O)c1cccc(F)c1)[C@H](C)CN([C@H](C)CO)S2(=O)=O,inactive

row,Structure (SMILES),cytotoxicity call
1,C=CCC[C@H](Cc1ccc(F)cc1)C(=O)OC[C@H](Cc1c[nH]c2ccccc12)NC(=O)[C@@H](CC=C)CC(=O)N(CCO)Cc1ccccc1,active
2,Cc1noc(C)c1NC(=O)Nc1ccc2c(c1)CC(=O)N([C@H](C)CO)C[C@H](C)[C@H](CN(C)CC1CC1)O2,inactive
3,COc1ccc(S(=O)(=O)Nc2ccc3c(c2)C(=O)N([C@H](C)CO)C[C@H](C)[C@H](CN(C)C(=O)CCC(F)(F)F)OCCCC[C@@H](C)O3)cc1,inactive
4,Cc1ccc(S(=O)(=O)N(C)C[C@H]2Oc3ccc(NC(=O)NC(C)C)cc3C(=O)N([C@@H](C)CO)C[C@H]2C)cc1,inactive
5,C[C@H](CO)N1C[C@H](C)[C@@H](CN(C)C(=O)Cc2ccccn2)Oc2ncc(C#CC3CCCCC3)cc2C1=O,inactive
6,COc1ccc(NC(=O)Nc2ccc3c(c2)C(=O)N([C@@H](C)CO)C[C@H](C)[C@@H](CN(C)Cc2ccncc2)OCCCC[C@@H](C)O3)cc1,active
7,C[C@H]1CN([C@@H](C)CO)C(=O)Cc2cc(NC(=O)Nc3ccc(F)cc3)ccc2O[C@@H]1CN(C)Cc1ccc(Oc2ccccc2)cc1,active
8,COCC#Cc1cnc2c(c1)C(=O)N([C@@H](C)CO)C[C@@H](C)[C@@H](CN(C)C(=O)Nc1ccc(OC)cc1)O2,inactive
9,O=C(C[C@@H]1C[C@H]2c3cc(NC(=O)c4ccc5c(c4)OCO5)ccc3O[C@H]2[C@H](CO)O1)NCCN1CCCCC1,inactive
10,C[C@H](CO)N1C[C@H](C)[C@@H](CN(C)S(C)(=O)=O)Oc2ccc(NC(=O)NC3CCCCC3)cc2CC1=O,inactive
11,CNC[C@H]1OCCCC[C@H](C)Oc2ccc(NC(=O)c3ccncc3)cc2C(=O)N([C@@H](C)CO)C[C@@H]1C,inactive
12,C[C@H]1CN([C@@H](C)CO)C(=O)c2cccc(NC(=O)C3CC3)c2O[C@H]1CN(C)S(=O)(=O)c1cn(C)cn1,inactive
13,C[C@@H]1CN([C@H](C)CO)C(=O)Cc2cc(NC(=O)Nc3ccc(F)cc3)ccc2O[C@H]1CN(C)C(=O)Nc1ccc(C(F)(F)F)cc1,inactive
14,COc1ccc(NC(=O)Nc2ccc3c(c2)C(=O)N([C@H](C)CO)C[C@H](C)[C@@H](CN(C)C(=O)CCC(F)(F)F)OCCCC[C@@H](C)O3)cc1,inactive
15,CO[C@H]1CN(C)C(=O)c2ccc(NC(=O)C3CC3)cc2OC[C@@H](C)N(C(=O)C2CCOCC2)C[C@H]1C,inactive
